In the supplement of paper PMC9446081:
± gives the standard deviation of the averaged measurements.

The compounds below were run against MurC (UniProt C4ZRI6) (assay: relative enzymatic activity vs untreated control (fraction); higher = less inhibition). Details: 100 µM; incubation time: 2 h at 37 C.
Method: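 In vitro enzymatic inhibition assays (ProFoldin kits) for 12 purified essential E. coli enzymes or complexes, each treated with 218 active antibacterial compounds at 100 µM for 2 h at 37°C. Read-outs were fluorescence or absorbance (phosphate detection, dye binding), converted to activity via standard curves and expressed relative to untreated DMSO controls.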

MurC, sequence (C4ZRI6 whole entry, looked up): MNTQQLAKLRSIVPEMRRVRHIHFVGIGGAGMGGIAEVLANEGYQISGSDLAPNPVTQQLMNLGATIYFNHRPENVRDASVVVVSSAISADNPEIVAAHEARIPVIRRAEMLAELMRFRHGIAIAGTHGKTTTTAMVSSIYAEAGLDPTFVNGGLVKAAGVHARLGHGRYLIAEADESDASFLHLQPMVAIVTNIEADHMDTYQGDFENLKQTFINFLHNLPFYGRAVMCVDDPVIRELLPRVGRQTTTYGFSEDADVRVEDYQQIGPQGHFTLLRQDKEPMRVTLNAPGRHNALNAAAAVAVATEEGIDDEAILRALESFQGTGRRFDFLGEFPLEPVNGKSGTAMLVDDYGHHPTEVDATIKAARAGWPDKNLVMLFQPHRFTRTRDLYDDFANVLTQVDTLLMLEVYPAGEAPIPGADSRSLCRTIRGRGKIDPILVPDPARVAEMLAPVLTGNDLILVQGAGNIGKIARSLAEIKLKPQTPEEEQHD

| SMILES | relative enzymatic activity |
| --- | --- |
| O=C([O-])C1=C(CSc2nnnn2CS(=O)(=O)[O-])CSC2C(NC(=O)C(O)c3ccccc3)C(=O)N12.[Na+].[Na+] (stereo not given) | 1.25 ± 0.052 |
| O=C1OC(=O)[C@H]2[C@@H]1[C@H]1CC[C@H]2O1 | 1.18 ± 0.093 |
| Cl.N=C(N)n1cccn1 | 0.968 ± 0.063 |
| CC[C@H]1OC(=O)[C@H](C)[C@@H](O[C@H]2C[C@@](C)(OC)[C@@H](O)[C@H](C)O2)[C@H](C)[C@@H](O[C@@H]2O[C@H](C)C[C@H](N(C)C)[C@H]2O)[C@](C)(O)C[C@@H](C)C(=O)[C@H](C)[C@@H](O)[C@]1(C)O | 0.959 ± 0.064 |
| CC[C@H]1OC(=O)[C@H](C)[C@@H](O[C@H]2C[C@@](C)(OC)[C@@H](O)[C@H](C)O2)[C@H](C)[C@@H](O[C@@H]2O[C@H](C)C[C@H](N(C)C)[C@H]2O)[C@](C)(O)C[C@@H](C)CN(C)[C@H](C)[C@@H](O)[C@]1(C)O | 1.06 ± 0.02 |
| CN(C)C1C(O)=C(C(N)=O)C(=O)C2(O)C(O)=C3C(=O)c4c(O)cccc4C(C)(O)C3C(O)C12.Cl (stereo not given) | 1.09 ± 0.081 |
| CC[C@@H](C)CCCCC(=O)N[C@@H](CCN)C(=O)N[C@H](C(=O)N[C@@H](CCN)C(=O)N[C@H]1CCNC(=O)[C@H]([C@@H](C)O)NC(=O)[C@H](CCN)NC(=O)[C@H](CCN)NC(=O)[C@H](CC(C)C)NC(=O)[C@@H](Cc2ccccc2)NC(=O)[C@@H](CCN)NC1=O)[C@@H](C)O | 1.03 ± 0.032 |
| Oc1ccc(Cl)c2cccnc12 | 1.16 ± 0.16 |
| CC1CN(c2c(F)c(F)c3c(=O)c(C(=O)O)cn(C4CC4)c3c2F)CC(C)N1 (stereo not given) | 0.891 ± 0.082 |
| COC1=C(N)C(=O)c2nc(-c3nc(C(=O)O)c(C)c(-c4ccc(OC)c(OC)c4O)c3N)ccc2C1=O | 1.31 ± 0.37 |
| N[C@@H]1CC[C@@H](c2ccc(Cl)c(Cl)c2)c2ccccc21 | 0.806 ± 0.12 |
| CCC=C(C(=O)NC1C(=O)N2C(C(=O)OCOC(=O)C(C)(C)C)=C(COC(N)=O)CSC12)c1csc(N)n1.Cl (stereo not given) | 0.843 ± 0.14 |
| CCC1OC(=O)C(C)C(=O)C(C)C(OC2OC(C)CC(N(C)C)C2O)C(C)(OC)CC(C)C(=O)C(C)C2N(CCCCn3cnc(-c4cccnc4)c3)C(=O)OC12C (stereo not given) | 0.741 ± 0.33 |
| CN[C@@H]1[C@H](O)[C@H](NC)[C@H]2O[C@@]3(O)C(=O)C[C@@H](C)O[C@H]3O[C@@H]2[C@H]1O | 0.955 ± 0.11 |
| CC(NCCCc1cccc(C(F)(F)F)c1)c1cccc2ccccc12.Cl (stereo not given) | 0.985 ± 0.092 |
| NC(=O)[C@@H]1C(=O)C[C@@H]2C[C@@H]3Cc4cccc(O)c4C(=O)[C@@H]3C(=O)[C@]2(O)C1=O | 1.17 ± 0.092 |
| CC(=O)OCC1=C(C(=O)[O-])N2C(=O)C(NC(=O)Cc3cccs3)C2SC1.[Na+] (stereo not given) | 1.08 ± 0.043 |
| NC[C@H]1O[C@H](O[C@H]2[C@H](O)[C@@H](O[C@H]3O[C@H](CO)[C@@H](O)[C@H](N)[C@H]3O)[C@H](N)C[C@@H]2N)[C@H](N)[C@@H](O)[C@@H]1O | 0.9682 ± 0.0015 |
| O=c1[nH]c(=O)n([C@@H]2C[C@@H](O)[C@@H](CO)O2)cc1F | 1.02 ± 0.035 |
| CON=C(C(=O)NC1C(=O)N2C(C(=O)O)=C(CSC(=O)c3ccco3)CSC12)c1csc(N)n1.Cl (stereo not given) | 0.89 ± 0.22 |

| SMILES | relative enzymatic activity |
| --- | --- |
| CON=C1CN(c2nc3c(cc2F)c(=O)c(C(=O)O)cn3C2CC2)CC1CN.CS(=O)(=O)O (stereo not given) | 0.669 ± 0.18 |
| CC1COc2c(C3(N)CC3)c(F)cc3c(=O)c(C(=O)O)cn1c23.CS(=O)(=O)O (stereo not given) | 0.958 ± 0.027 |
| Nc1c2ccccc2nc2ccccc12 | 0.998 ± 0.044 |
| CNC1C(O)C(NC)C2OC3(O)C(=O)CC(C)OC3OC2C1O.Cl.Cl (stereo not given) | 0.914 ± 0.024 |
| CCn1cc(C(=O)O)c(=O)c2cc(F)c(N3CCN(C)CC3)cc21.CS(=O)(=O)O | 1.02 ± 0.013 |
| COC(=O)N/N=C/c1ccc([N+](=O)[O-])o1 | 1.01 ± 0.15 |
| CC1(C)S[C@@H]2[C@H](NC(=O)[C@H](N)c3ccccc3)C(=O)N2[C@H]1C(=O)OCOC(=O)[C@@H]1N2C(=O)C[C@H]2S(=O)(=O)C1(C)C | 1.08 ± 0.1 |
| CC[C@@H]1OC(=O)[C@H](C)[C@@H](O[C@H]2C[C@@](C)(OC)[C@@H](O)[C@H](C)O2)[C@H](C)[C@@H](O[C@@H]2O[C@H](C)C[C@H](N(C)C)[C@H]2O)[C@](C)(O)C[C@@H](C)/C(=N\OCOCCOC)[C@H](C)[C@@H](O)[C@]1(C)O | 0.962 ± 0.064 |
| CN[C@H]1CN(c2ccc3c(=O)c(C(=O)O)cn(-c4nccs4)c3n2)C[C@@H]1OC | 1.035 ± 0.0069 |
| CN(C)[C@@H]1C(=O)[C@@H](C(N)=O)C(=O)[C@@]2(O)C(=O)[C@H]3C(=O)c4c(O)ccc(Cl)c4[C@@H](O)[C@H]3C[C@@H]12 | 1.009 ± 0.01 |
| Cc1cc(C2CCCCC2)n(O)c(=O)c1.NCCO | 1.18 ± 0.057 |
| CN[C@@H]1[C@H](O[C@H]2[C@H](O[C@@H]3[C@@H](O)[C@H](O)[C@@H](NC(=N)N)[C@H](O)[C@H]3NC(=N)N)O[C@@H](C)[C@]2(O)CO)O[C@@H](CO)[C@H](O)[C@H]1O.CN[C@@H]1[C@H](O[C@H]2[C@H](O[C@@H]3[C@@H](O)[C@H](O)[C@@H](NC(=N)N)[C@H](O)[C@H]3NC(=N)N)O[C@@H](C)[C@]2(O)CO)O[C@@H](CO)[C@H](O)[C@H]1O | 0.963 ± 0.063 |
| CC(C)[C@@H](CC[C@@H](C)[C@H]1CC[C@H]2[C@@H]3[C@H](O)C[C@H]4C[C@@H](NCCCNCCCCNCCCN)CC[C@]4(C)[C@H]3CC[C@]12C)OS(=O)(=O)O | 1.05 ± 0.014 |
| CN(C)[C@@H]1C(=O)[C@@H](C(N)=O)C(=O)[C@@]2(O)C(=O)[C@@H]3C(=O)c4c(O)c(NC(=O)CN5CCCC5)cc(F)c4C[C@H]3C[C@@H]12 | 1.01 ± 0.063 |
| CCOC(=O)OC(C)OC(=O)C1N2C(=O)C(NC(=O)C(N)c3ccccc3)C2SC1(C)C.Cl (stereo not given) | 1.01 ± 0.035 |
| CON=C(C(=O)NC1C(=O)N2C(C(=O)[O-])=C(COC(C)=O)CSC12)c1csc(N)n1.[Na+] (stereo not given) | 0.961 ± 0.082 |
| CCCCCCCCCCCCC[N+](C)(C)Cc1ccccc1 | 0.106 ± 0.027 |
| CON=C(C(=O)NC1C(=O)N2C(C(=O)OCOC(=O)C(C)(C)C)=C(C=Cc3scnc3C)CSC12)c1csc(N)n1 (stereo not given) | 0.659 ± 0.044 |
| CCn1cc(C(=O)O)c(=O)c2cc(F)c(N3CCNCC3)cc21 | 1 ± 0.082 |
| COC(=O)N/N=C/c1c[n+]([O-])c2ccccc2[n+]1[O-] | 1 ± 0.079 |
